Rows were chosen to be rich in hits. Some 5.2% of all compounds tested hit in one or more screens of this group.
Tau fibril ThT: qHTS for Inhibitors of Tau Fibril Formation, Thioflavin T Binding | Microtubule-associated protein tau (Homo sapiens), P10636 | recombinant tau K18 P301L, heparin-induced fibrillization, ThT fluorescence | Potency, µM (doses to about 57.4 µM), for inactives: at the top dose activity, negative = inhibition, usual class: inhibitors | 270,000 tested, 2.1% active; further: potency means the concentration at half of the fitted maximal effect; nearly all actives have a fitted effect of over 55% in size
Target sequence (P10636 561-689 P618L limits assumed): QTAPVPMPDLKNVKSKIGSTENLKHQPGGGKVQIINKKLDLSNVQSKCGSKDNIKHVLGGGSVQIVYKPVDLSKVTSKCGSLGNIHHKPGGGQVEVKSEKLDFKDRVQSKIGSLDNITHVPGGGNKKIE
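Tau K18 P301L fragment (15 uM unlabeled plus 0.24 uM Alexa 594-labeled) in 100 mM sodium acetate pH 7 with compound, fibrillization induced by 20 uM heparin for 6 hr at 37 C. Thioflavin T (30 uM) added, fluorescence read after 1 hr (ex 450, em 510 nm).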
Tau fibril FP: qHTS for Inhibitors of Tau Fibril Formation, Fluorescence Polarization; 280,000 tested, 0.39% active; AID 1468, 2008; K18 P301L tau heparin fibrillization, Alexa594 FP, 6 h; Microtubule-associated protein tau (Homo sapiens), P10636; Potency, µM (series often up to 57.7 µM), for the others: at the top dose activity, negative = inhibition, usual class: inhibitors; further: potency means the concentration at half of the fitted maximal effect; nearly all actives have a fitted effect of over 55% in size
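Quantitative HTS format: compounds meet 15 uM recombinant K18 P301L tau and Alexa 594-tau tracer in 100 mM sodium acetate pH 7; 20 uM heparin triggers fibrillization at 37 C over 6 hr; FP gives the signal.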
Coupling enz: qHTS Assay for Inhibitors of Fructose-1,6-bisphosphate Aldolase from Giardia Lamblia: Coupling assay counterscreen; coupling enzyme system counterscreen, AmpLite Red fluorescence; activity change, negative = inhibition, % at 58.2 µM, hits read low; 290,000 tested, 0.67% active; AID 2472, 2010; in the data active means activity change below about -30%
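Final compound at 57.5 uM, incubated 10 min at RT with coupling enzyme reagent (glyceraldehyde-3-phosphate), then 20 min with substrate and AmpLite Red detection. Fluorescence read at 525/598 nm; tests interference with the coupling assay, not aldolase inhibition.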
Sfp PPTase inh: qHTS Assay for Inhibitors of Bacillus subtilis Sfp phosphopantetheinyl transferase (PPTase) | 4'-phosphopantetheinyl transferase ffp (Bacillus subtilis), Q9F4F7 | AID 1490, 2009 | Biochemical Sfp PPTase activity, qHTS | 310,000 tested, 3.5% active | Potency, µM, for the others: largest response in the series, negative = inhibition, most hits filed as inhibitors;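 further: the enzyme is Sfp with the accession as filed and its product quenches rhodamine fluorescence; potency means the concentration at half of the fitted maximal effect; 0% = enzyme reaction without inhibitor and -100% = no enzyme wells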
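Fluorescence-quenching assay with 15 nM Sfp, 5 uM rhodamine-CoA and 12.5 uM BHQ-2-labelled ybbR peptide in pH 7.6 Hepes/MgCl2 buffer. Enzyme was pre-incubated with compound for 15 min at room temperature. Rate was taken from the 30-min fluorescence change (525/598 nm).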
Tau fluor cs: Counterscreen qHTS for Inhibitors of Tau Fibril Formation, Fluorescence Polarization; Potency, µM (titrated, usually from 57.7 µM), without a hit: top-dose activity change, negative = decrease; AID 1463, 2008; 280,000 tested, 0.93% active; tau K18 P301L Alexa594 fluorescence, heparin fibrillization; further: potency means the concentration at half of the fitted maximal effect; nearly all actives have a fitted effect of over 55% in size
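Human tau K18 P301L (15 uM unlabeled, 0.24 uM Alexa 594-labeled) in 100 mM sodium acetate pH 7 with 20 uM heparin, 6 hr at 37 C. ThT 30 uM added, 1 hr ambient; Alexa 594 FP and total fluorescence read at 555/632 nm.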
Numbers without * were called inactive; ? = inconclusive; nt = not tested or not shown; [ ] = dose if it differs, or a comment. Unless noted, the call rests on the fitted dose curve; in most records, active means well fitted curve in the direction sought with a large enough effect; inconclusive means small, poorly fitted or top-dose-only effect, or another doubt; inactive means no such curve, though single readings can be large; an effect the other way counts as inactive or inconclusive. Unless noted, on the % scale 0 is the no-effect control and ±100 the full control effect.

SMILES	Tau fibril ThT	Tau fibril FP	Coupling enz	Sfp PPTase inh	Tau fluor cs
CN1CCN(c2ncnc3ccc(-c4ccccc4C(F)(F)F)cc23)CC1	nt	nt	5.3	?	nt
Cc1cc(NC(=O)c2cc(-c3ccco3)on2)nn1Cc1ccc(Cl)cc1	-5.4%	-7.9%	5.5	17.8µM*	-15.6%
N#Cc1c(-c2ccco2)cc(C2CC2)nc1N	-11.1%	2.5%	-1.0	31.6µM*	1.7%
Cc1csc(NC(=O)CN(C)S(=O)(=O)c2cccc3cccnc23)n1	-14.6%	1.3%	3.2	-2.0%	-9.2%
Cc1nc(-c2cccc(S(=O)(=O)N3CC(C)OC(C)C3)c2)cs1 (centres undefined)	-2.2%	-2.4%	2.4	13.8%	0.7%
N#CC(C#N)=Cc1ccc(-c2ccc(S(=O)(=O)N=C(N)N)cc2)o1	20µM*	8.0%	4.5	?	?
O=C(O)c1cccc(-n2c(-c3cnccn3)n[nH]c2=S)c1	6.7%	-2.0%	0.3	28.2µM*	12.4%
Cc1ccc(N=Nc2ccc(O)c3ncccc23)cc1C	?	12.5%	-8.1	5.6%	-26.5%
COCCSc1ccccc1C(=O)Nc1ccccc1C(C)C	-1.0%	-9.0%	0.3	17.8µM*	-6.5%
CCOC(=O)CC1C(=O)NCCN1C(=O)c1cc2c(=O)n3cccc(C)c3nc2s1 (centres undefined)	-4.5%	-2.9%	0.9	8.2%	-5.4%
Cc1ccccc1CN1CCCN(CC(=O)Nc2ccc3c(c2)OCCO3)S1(=O)=O	-4.8%	7.1%	nt	nt	-13.9%
Cn1c2c(c(=O)n(C)c1=O)C(c1ccccc1Cl)C(C#N)=C(N)O2 (centres undefined)	nt	?	5.1	-14.9%	-21.9%
O=C(Cn1c2ccccc2c(=O)c2ccccc21)N/N=C/c1cc([N+](=O)[O-])ccc1N1CCCCCC1	-6.3%	-4.0%	0.8	11.2µM*	-12.3%
COc1cccc(/C=N/NC(=O)c2c(C)nc3ccc(Br)cn23)c1	-6.9%	-0.6%	-33.1*	17.6%	0.8%
Oc1[nH]c2ccccc2c1C=Nc1ccc2c(c1)OCCO2	11.2µM*	16.1%	-7.2	-14.5%	?
CCSc1nc2ccccc2n1CC(N)=O	-0.8%	6.7%	-0.9	8.6%	3.2%
O=C1C(Cl)=C(Nc2cccc(O)c2)C(=O)N1Cc1ccccc1	14.1µM*	-6.0%	0.6	-3.1%	?
CC(=O)N1CCCc2cc(S(=O)(=O)N(C)CC(=O)Nc3ccc(F)c(Cl)c3)ccc21	12.2%	-8.7%	nt	nt	-5.8%
CCN(Cc1ccccc1)C1CCN(Cc2ccc(SC)cc2)CC1	-18.3%	-1.5%	1.4	31.6µM*	-18.0%
CCc1ccccc1NC(=O)N1CCN(Cc2nc3ccc(C)cc3o2)CC1	0.0%	3.4%	nt	nt	-6.0%
c1ccc(Nc2nc(NCc3ccco3)c3ccccc3n2)cc1	9.7%	-10.9%	-2.8	15.8µM*	?
CCC(=O)OCCNc1cc(Sc2nc3ccccc3[nH]2)c2nonc2c1[N+](=O)[O-]	8.91µM*	?	-1.8	17.8µM*	?
COC(=O)C1=C(C)N(Cc2ccccc2)[C@]23O[C@](C(=O)OC)(C(=O)N2C1c1ccccc1)C1CCOC(=O)C13 (some centres undefined)	-11.6%[11.5 µM]	-9.9%[11.6 µM]	-2.3	-2.3%	-12.5%[11.6 µM]
COc1cc(/C=C/C(=O)OCC(=O)Nc2ccc(C)c(S(=O)(=O)N3CCCCC3)c2)ccc1O	-8.3%	-3.4%	-0.6	13.4%	14.1µM*[quencher]
O=C(CSc1nc2cc(S(=O)(=O)N3CCOCC3)ccc2o1)Nc1c(F)cccc1F	?	-16.1%	4.6	12.6µM*	-13.7%
SMILES	Tau fibril ThT	Tau fibril FP	Coupling enz	Sfp PPTase inh	Tau fluor cs
CC(C)c1c(O)c(-c2cc3c(c(C(C)C)c2O)CCC2C(C)(C)CCC[C@@]32C)cc2c1CCC1C(C)(C)CCC[C@@]21C (some centres undefined)	-2.6%	-17.1%	13.2	-1.1%	-13.1%
COc1ccc(/C=C/C(=O)Nc2ccc3nc4c(c(Nc5ccccc5OC)c3c2)CCCC4)cc1	10µM*	?	nt	nt	?
CCNc1ncc2nc(C)c(=O)n(CCOC)c2n1	nt	nt	-1.9	5.7%	nt
O=C1c2ccccc2-c2onc3c(N4CCN(C5CCCCC5)CC4)cc(NCCO)c1c23	7.08µM*	-10.6%	nt	nt	?
COc1ccccc1CNc1cc(-c2ccccc2C(F)(F)F)ncn1	nt	nt	-1.2	2.4%	nt
NS(=O)(=O)c1ccc(NC(=S)NCC2CCCO2)cc1 (centres undefined)	2.0%	0.4%	2.2	44.7µM*	0.0%
CC1C(=O)NN=C1C(=O)N/N=C\C(Br)=C\c1ccccc1 (centres undefined)	1.2%	6.6%	0.6	50.1µM*	-1.1%
Cc1cc(C)c(Nc2cc(S(=O)(=O)O)c(N)c3c2C(=O)c2ccccc2C3=O)c(C)c1	7.94µM*	20µM*	-3.8	50.1µM*	7.08µM*[quencher]
O=C1C2=C(c3ccccc31)[N+](=O)[C@@H]1CCCC[C@@H]1N2[O-]	?	?	-45.2*	56.2µM*	-18.1%
CCc1ccc(C2c3c(n[nH]c3C)C(=O)N2c2ccc(C)cc2)cc1 (centres undefined)	-5.4%	-15.3%	nt	nt	-9.0%
COc1ccc(NC(=O)C2CCCN2S(=O)(=O)c2ccc3nc(-c4ccccc4)[nH]c3c2)cc1 (centres undefined)	2.3%	-14.4%	nt	nt	-0.9%
CCC(=O)N1CCN(c2ccc(NC(=S)NC(=O)c3ccc(OC)c([N+](=O)[O-])c3)cc2)CC1	2.51µM*	?	0.1	-15.0%	?
O=C(N/N=C/C=C/c1ccccc1)c1cccs1	-7.7%	-0.8%	-0.7	-5.7%	-13.4%
O=C(Nc1sc2c(c1C(=O)c1ccccc1)CCCC2)c1cccnc1	?	-6.6%	0.4	17.2%	-13.9%
c1ccc(-c2csc(NC3=NCCCCC3)n2)cc1	-7.7%	12.8%	3.0	0.1%	-7.0%
CCN1CCN(C(=S)c2ccc([N+](=O)[O-])cc2)CC1	-1.4%	-5.8%	-6.9	12.6µM*	3.2%
CC(C)OC(C)C	nt	nt	0.0	8.1%	nt
S=C(c1ccc(-c2cc(Cl)ccc2Cl)o1)N1CCOCC1	?	-1.3%	-1.4	25.1µM*	-24.4%
Cc1ccc2oc3c(c(=O)c2c1)C(c1ccccc1F)N(c1ccccn1)C3=O (centres undefined)	-6.3%	8.9%	nt	nt	-3.2%
C[C@@]1(C(NC(=O)Cc2ccc(C(F)(F)F)cc2)c2ccc(-c3ccccc3)cc2)C[C@H]1C1CCCCC1 (some centres undefined)	-9.6%	?	1.7	27.6%	-3.9%
CCOC(=O)c1c2c3c(cccc3[nH]c1=O)C(=O)c1ccccc1-2	3.0%	9.0%	0.4	8.1%	-0.6%
COc1ccc(C(=O)NCCn2cc(SCC(=O)Nc3ccc(F)cc3)c3ccccc32)cc1	?	?	nt	nt	14.1µM*[quencher]

Assay outcomes deposited in PubChem BioAssay by National Center for Advancing Translational Sciences (NCATS).
